The campaign covered roughly 310,000 compounds. About 14,000 (4.5%) showed an effect of 50% or more. The effect is printed as a negative number. Many of the other results were omitted from the sample, so strong results are more common in it than they were.

This note sets out measurements from PMC4336329 (PLoS ONE, 2015).
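Note: peak tail current of the secondary pulse compared with the same well before compound.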

human ether-à-go-go-related gene (hERG) potassium channel, sequence (Q12809 whole entry, looked up): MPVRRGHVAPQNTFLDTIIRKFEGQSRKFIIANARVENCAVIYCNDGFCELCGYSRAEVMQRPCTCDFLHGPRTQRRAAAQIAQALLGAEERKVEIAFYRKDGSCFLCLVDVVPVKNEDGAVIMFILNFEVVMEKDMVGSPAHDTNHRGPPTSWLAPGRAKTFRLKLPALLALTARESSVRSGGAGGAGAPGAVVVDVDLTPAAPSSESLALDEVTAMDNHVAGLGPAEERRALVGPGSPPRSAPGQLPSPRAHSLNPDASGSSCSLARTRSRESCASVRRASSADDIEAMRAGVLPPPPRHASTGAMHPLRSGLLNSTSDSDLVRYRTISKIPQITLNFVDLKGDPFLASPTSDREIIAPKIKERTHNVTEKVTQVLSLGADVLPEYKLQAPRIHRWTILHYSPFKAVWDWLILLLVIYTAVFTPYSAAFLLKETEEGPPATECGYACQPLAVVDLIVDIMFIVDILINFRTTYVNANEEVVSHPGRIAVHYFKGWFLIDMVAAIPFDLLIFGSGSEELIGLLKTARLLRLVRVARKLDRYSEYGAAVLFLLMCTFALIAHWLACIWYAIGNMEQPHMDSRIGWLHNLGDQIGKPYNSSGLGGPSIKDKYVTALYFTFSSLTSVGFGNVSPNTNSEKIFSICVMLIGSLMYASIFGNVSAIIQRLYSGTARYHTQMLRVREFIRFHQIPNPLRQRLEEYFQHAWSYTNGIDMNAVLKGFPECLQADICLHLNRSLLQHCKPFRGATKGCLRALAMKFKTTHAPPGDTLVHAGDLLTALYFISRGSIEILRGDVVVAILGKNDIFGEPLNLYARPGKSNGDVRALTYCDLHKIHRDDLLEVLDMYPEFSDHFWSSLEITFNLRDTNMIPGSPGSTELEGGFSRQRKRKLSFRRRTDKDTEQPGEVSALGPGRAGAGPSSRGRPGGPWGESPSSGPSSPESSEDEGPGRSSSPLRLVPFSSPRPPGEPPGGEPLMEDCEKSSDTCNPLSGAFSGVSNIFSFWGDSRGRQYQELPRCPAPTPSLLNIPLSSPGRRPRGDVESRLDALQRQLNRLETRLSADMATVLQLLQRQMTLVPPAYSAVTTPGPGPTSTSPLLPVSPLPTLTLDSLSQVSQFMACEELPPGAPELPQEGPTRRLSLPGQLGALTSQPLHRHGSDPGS

This experiment addresses human ether-à-go-go-related gene (hERG) potassium channel (human, UniProt Q12809). Description: primary screen, population patch clamp on CHO cells stably expressing hERG; higher = less effect of the substance.
In the case of `COc1cccc(N2CCN(CC(=O)Nc3ccccc3C(=O)NCCc3ccccc3)CC2)c1`, the “hERG current change (%, negative = inhibition) at 10uM” value came out at 89.9%.
With `N#Cc1ccsc1NC(=O)COC(=O)c1cc(Br)ccc1O`, the “hERG current change (%, negative = inhibition) at 10uM” value is on record as -22.2%.
Regarding `COc1ccc(C2N(C(=O)c3ccccc3)CCN2C(=O)c2ccc(C)cc2)cc1` (stereo not shown), the “hERG current change (%, negative = inhibition) at 10uM” value came out at -24.9%.
Under `COc1ccc(N(C(=O)CNC(=O)c2ccco2)C(C(=O)NC2CCCCC2)c2ccco2)cc1` (stereo not shown) stands 8.58%.
In the case of `O=C(c1cc2ccccc2o1)N1CCN(c2cccc(Cl)c2)CC1` it was -16.3%; in that of `COC(=O)/C(=C1/Oc2ccc(C)cc2S1)C(F)(F)F`, 32.8%; in that of `c1csc(-c2nnc(N3CCOCC3)c3ccccc23)c1`, -32.1%.
Under `Cl.OC(COCC1COc2ccccc2O1)CN1CCN(c2ccc(F)cc2)CC1` (stereo not shown) stands -79.3%; under `Nc1nc2n(n1)C(c1ccccc1)CC(c1ccc(F)cc1)N2` (stereo not shown), -10.1%; under `Nc1cnc(Nc2ccc(Br)cc2)nc1N.O=S(=O)(O)O`, -8.72%.
Regarding `COc1ccc(N2CCN(C(CNC(=O)C(=O)NC3CC3)c3ccco3)CC2)cc1` (stereo not shown), the “hERG current change (%, negative = inhibition) at 10uM” value is on record as 13.6%.
`Cc1onc(-c2c(F)cccc2Cl)c1C(=O)c1ccccc1O`: the “hERG current change (%, negative = inhibition) at 10uM” value is -0.367%.
Under `CCN1CCN(C(=O)Cn2ncc3c2-c2ccccc2OC3)CC1` stands -10.1%; under `COc1ccc(NC(=O)NCCCN2CCN(c3cc(C)ccc3C)CC2)cc1`, -92.2%; under `O=C(CSc1nc2ccsc2c(=O)n1Cc1ccccc1)NCC1CCCO1` (stereo not shown), -25.7%.
On to `N#Cc1cnn2c(-c3cccc([N+](=O)[O-])c3)ccnc12`, for which the “hERG current change (%, negative = inhibition) at 10uM” value is -52.7%.
Under `COc1ccc(-c2noc(CN3CCCCC3c3nccn3C)n2)cc1` (stereo not shown) stands -6.83%; under `COc1cc(COCC(O)CN2CCc3ccccc3C2)cc(OC)c1OC.Cl` (stereo not shown), -21.7%; under `O=C(CSc1ccc(Cl)cc1)Nc1ccc(N2CCN(c3ccccc3)CC2)c(F)c1`, 24.9%.
In the case of `COc1ccc(-n2nc(C(=O)NCC(=O)NCCCN3CC(C)CC(C)C3)c3ccccc3c2=O)cc1` (stereo not shown) it was -37.2%; in that of `O=C(CCN1C(=O)C2C3C=CC(C3)C2C1=O)N1CCN(c2ccc(F)cc2)CC1` (stereo not shown), -25.8%; in that of `CCn1cc(C(=O)O)c(=O)c2cc(F)c(N/N=C/c3ccccc3[N+](=O)[O-])cc21`, -51.2%.
For `COc1ccc(O)c(CN2CCCC(C(=O)c3sccc3C)C2)c1` (stereo not shown), the “hERG current change (%, negative = inhibition) at 10uM” value was 9.89%.
Under `CC(=O)c1cccc(NC(=O)C(C)N(C)CC(=O)Nc2ccc(Cl)cc2)c1` (stereo not shown) stands -5.14%; under `O=C(NCc1cccnc1)C1CCCCN1S(=O)(=O)c1ccc(F)cc1` (stereo not shown), -20.9%.
Under `COc1ccc(C2c3ccc(O)cc3Oc3ncn(CCN4CCOCC4)c(=N)c32)cc1OC` (stereo not shown) stands -11.8%; under `CCn1c(NCc2cc(OC)c(OC)c(OC)c2)nc2ccccc21.Cl`, -25.3%.
In the case of `Cc1cccc(/C=C2\Sc3ccc(C(=O)N4CCCCC4)cc3N(C)C2=O)c1` it was 12.1%; in that of `CC(=O)c1ccc2c(c1)OCCOCCOCCOCCOCCO2`, -62.4%.
As to `CC(C(=O)Nc1nccs1)c1ccc([N+](=O)[O-])cc1` (stereo not shown), the “hERG current change (%, negative = inhibition) at 10uM” value is -72%.
Under `OCCN=C1CCCc2c1[nH]c1ccc(Br)cc21` stands 6.45%; under `O=c1c2ccccc2[nH]c(=S)n1CCCN1CCN(c2ccccc2F)CC1`, -2.57%; under `O=C(NCCc1ccccc1)/C(=C\c1ccccc1)NC(=O)c1ccco1`, -21.4%.
For `COc1ccc(N2CC(C(=O)Nc3ccc4c(c3)OCCO4)CC2=O)cc1` (stereo not shown), the “hERG current change (%, negative = inhibition) at 10uM” value was 4.94%.
In the case of `Cc1ccc(O)c(NC(=O)C2CC(c3ccc(F)cc3)=NO2)c1` (stereo not shown), the “hERG current change (%, negative = inhibition) at 10uM” value is reported as -3.98%.
In the case of `Cc1ccc(S(=O)(=O)c2cc3c(=O)n4ccccc4nc3n(Cc3ccco3)c2=N)cc1C` it was -4.4%.
Under `Cc1cccc(N2C(=O)C(O)=C(C(=O)c3cccs3)C2c2ccc(F)cc2)n1` (stereo not shown) stands 14.9%.
In the case of `O=C(NC1CC2CCCC(C1)N2Cc1cccs1)c1ccc([N+](=O)[O-])cc1` (stereo not shown), the “hERG current change (%, negative = inhibition) at 10uM” value is recorded as -84.3%.
In the case of `COc1ccc(C(C)=O)cc1CSc1nc2cc(Cl)ccc2o1` it was 9.66%; in that of `CN(Cc1ccccc1)C(=O)c1nc[nH]c1C(=O)N1CCN(C(=O)OC(C)(C)C)CC1`, 11.2%; in that of `Cc1ccccc1N=C1N=C(N)c2ccccc21`, -2.13%.
In the case of `O=C(O)C1CC(c2ccccc2)=Nc2ccccc2S1` (stereo not shown) it was 1.43%.
Under `CCOC(=O)c1c(CN2CCN(c3ccccc3)CC2)oc2cc(Br)c(O)cc12.Cl` stands 14.3%; under `Cc1ccc(S(=O)(=O)N2CCN(C(=O)c3ccccc3)CC2)cc1`, -31%.
With `CCN(CC(=O)Nc1ccc(Br)cc1)C(=O)Cc1cccc(F)c1`, the “hERG current change (%, negative = inhibition) at 10uM” value is -17.4%.
As to `Nc1ccn([C@H]2CS[C@@H](CO)O2)c(=O)n1`, the “hERG current change (%, negative = inhibition) at 10uM” value was 18%.
In the case of `O=C(Cc1ccccc1)N/N=C/c1ccc(OCC(=O)Nc2ccccc2)cc1` it was -14.2%; in that of `Cc1noc(C)c1S(=O)(=O)N1CCN(c2ccc(Cl)cc2)CC1`, -6.26%.
Under `Cc1oc(-c2cccc(F)c2)nc1CN1CCCCC1CCc1ccccn1` (stereo not shown) stands -91.5%; under `COc1ccc(CN2CCN(CCSc3ccc(C)cc3)CC2)c(OC)c1OC.O=C(O)C(=O)O`, -58.5%.
In the case of `COc1ccc(CN2CCN(C(=O)c3cccs3)CC2)cc1Br` it was -24.4%; in that of `C=CCc1ccc(OCC(O)CN2CCCCC2)c(OC)c1` (stereo not shown), -54.8%.
For the compound `CC(=O)c1c(C)n(C)c2ccc(OC(=O)c3ccc([N+](=O)[O-])cc3)cc12`, the “hERG current change (%, negative = inhibition) at 10uM” value was 17.2%.
Regarding `Cc1ccc(-c2c[n+](CC(=O)Nc3ccc(C)cc3C)c3n2CCC3)cc1.[Cl-]`, the “hERG current change (%, negative = inhibition) at 10uM” value stood at -30.8%.
Under `CC(Oc1cccc(Cl)c1)C(=O)Nc1cc(S(=O)(=O)N2CCCCC2)ccc1N1CCOCC1` (stereo not shown) stands -8.24%; under `COc1cc(CN2CCCC(C(=O)c3sccc3C)C2)cc(OC)c1O` (stereo not shown), -47.8%.
As to `c1ccc(-c2cn(-c3ccccc3)c3ncnc(NCCCN4CCOCC4)c23)cc1`, the “hERG current change (%, negative = inhibition) at 10uM” value was -60.6%.
In the case of `COC(=O)[C@@]1(Cc2ccc(OC)cc2)[C@H]2c3cc(C(=O)N4CCCC4)n(Cc4c(CO)[nH]cc(C)c4=O)c3C[C@H]2CN1C(=O)c1ccccc1` it was 3.94%; in that of `Cc1cc(Br)ccc1NC(=O)CN1CCN(c2ccccn2)CC1`, -71.5%; in that of `CSCCC(NC(=O)c1ccc(Cl)cc1Cl)C(=O)OC(C)C(=O)NCc1ccco1` (stereo not shown), -51.8%.
In the case of `C=C(C)Cn1c(-c2ccc(OC)cc2)nc2ccccc21` it was -23.4%.
